Laboratory results reported in PubChem BioAssay AID1159580 (chemical genetic matrix, 2015).
Values joined by “and” are separate entries in the source; they are usually repeats but may differ in a detail not shown here. Equal values may be shown once. Out of some 5,500 compounds screened, about 2,000 (36%) were called active. Inconclusive results (about 18%) are left out. The list shows a part of the results. A number with no mark means an inactive call. Cut-off read from the data, not from the text of the source: active = normalized growth mostly below about 0.91 (no sharp cut-off); inconclusive = no clear call, values can overlap the other calls; inactive = mostly above about 0.92.

Experiment: chemical genetic growth profiling, strain panel (AID 1159580);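 note: tested at 20 µM; growth read once vehicle control cultures reached saturation at 30 °C; 1 = growth at the plate median or of vehicle wells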
Settings: S. cerevisiae deletion strains, growth OD

Nc1ncnc2c1ncn2C1O[C@H](COP(=O)(O)O)[C@@H](O)[C@H]1O (stereo partly specified)
normalized growth (locus YAL013W, strain DEP1, stronger effect = lower value): 1.01 | normalized growth (locus YAL021C, strain ccr4, stronger effect = lower value): 0.996 | normalized growth (locus YAL026C, strain drs2, stronger effect = lower value): 1 | normalized growth (locus YAL030W, strain snc1, stronger effect = lower value): 0.997 | normalized growth (locus YBL061C, strain skt5, stronger effect = lower value): 0.999 | normalized growth (locus YBR009C, strain hhf1, stronger effect = lower value): 0.95 | normalized growth (locus YBR021W, strain FUR4, stronger effect = lower value): 1.01 | normalized growth (locus YBR023C, strain chs3, stronger effect = lower value): 0.99 | normalized growth (locus YBR171W, strain sec66, stronger effect = lower value): 1 | normalized growth (locus YBR229C, strain ROT2, stronger effect = lower value): 1.01 | normalized growth (locus YBR231C, strain swc5, stronger effect = lower value): 1.01 | normalized growth (locus YBR279W, strain paf1, stronger effect = lower value): 0.999 | normalized growth (locus YCL011C, strain gbp2, stronger effect = lower value): 0.991 | normalized growth (locus YCL016C, strain dcc1, stronger effect = lower value): 0.982 | normalized growth (locus YCL029C, strain bik1, stronger effect = lower value): 0.523 (active) | normalized growth (locus YCL069W, strain vba3, stronger effect = lower value): 0.996 | normalized growth (locus YCR088W, strain abp1, stronger effect = lower value): 0.988 | normalized growth (locus YDL005C, strain med2, stronger effect = lower value): 1.03 | normalized growth (locus YDL035C, strain GPR1, stronger effect = lower value): 1.04 | normalized growth (locus YDL040C, strain nat1, stronger effect = lower value): 1 | normalized growth (locus YDL074C, strain BRE1, stronger effect = lower value): 1.03 | normalized growth (locus YDL101C, strain DUN1, stronger effect = lower value): 1.01 | normalized growth (locus YDL134C, strain PPH21, stronger effect = lower value): 1.02 | normalized growth (locus YDL185W, strain tfp1, stronger effect = lower value): 0.992 | normalized growth (locus YDL192W, strain arf1, stronger effect = lower value): 0.811 (active) | normalized growth (locus YDR001C, strain nth1, stronger effect = lower value): 0.997 | normalized growth (locus YDR069C, strain doa4, stronger effect = lower value): 1.04 | normalized growth (locus YDR101C, strain arx1, stronger effect = lower value): 0.589 (active) | normalized growth (locus YDR137W, strain rgp1, stronger effect = lower value): 1 | normalized growth (locus YDR150W, strain NUM1, stronger effect = lower value): 1.02 | normalized growth (locus YDR159W, strain sac3, stronger effect = lower value): 0.95 | normalized growth (locus YDR162C, strain NBP2, stronger effect = lower value): 1.01 | normalized growth (locus YDR195W, strain ref2): 1.01 | normalized growth (locus YDR297W, strain sur2, stronger effect = lower value): 1.01 | normalized growth (locus YDR318W, strain mcm21, stronger effect = lower value): 0.73 (active) | normalized growth (locus YDR334W, strain swr1, stronger effect = lower value): 1 | normalized growth (locus YDR335W, strain msn5, stronger effect = lower value): 1 | normalized growth (locus YDR388W, stronger effect = lower value): 0.209 (active) | normalized growth (locus YDR392W, strain spt3, stronger effect = lower value): 0.95 | normalized growth (locus YDR502C, strain sam2, stronger effect = lower value): 0.632 (active) | normalized growth (locus YEL003W, strain gim4, stronger effect = lower value): 1 | normalized growth (locus YEL037C, strain rad23, stronger effect = lower value): 0.993 | normalized growth (locus YEL061C, strain CIN8 (second series), stronger effect = lower value): 1 | normalized growth (locus YEL061C, strain CIN8, stronger effect = lower value): 1.01 | normalized growth (locus YER015W, strain faa2, stronger effect = lower value): 0.987 | normalized growth (locus YER016W, strain bim1, stronger effect = lower value): 0.97 | normalized growth (locus YER110C, stronger effect = lower value): 0.798 (active) | normalized growth (locus YER111C, strain swi4, stronger effect = lower value): 0.991 | normalized growth (locus YER155C, strain BEM2 (second series), stronger effect = lower value): 1.05 | normalized growth (locus YER155C, strain BEM2, stronger effect = lower value): 1.01 | normalized growth (locus YER167W, strain BCK2, stronger effect = lower value): 1.03 | normalized growth (locus YFR010W, strain ubp6, stronger effect = lower value): 1.01 | normalized growth (locus YGL078C, strain dbp3, stronger effect = lower value): 0.993 | normalized growth (locus YGL086W, strain mad1, stronger effect = lower value): 0.74 (active) | normalized growth (locus YGL167C, strain pmr1, stronger effect = lower value): 1 | normalized growth (locus YGL173C, strain kem1, stronger effect = lower value): 0.995 | normalized growth (locus YGL227W, strain vid30, stronger effect = lower value): 1.01 | normalized growth (locus YGL240W, strain doc1, stronger effect = lower value): 1.04 | normalized growth (locus YGL248W, strain PDE1, stronger effect = lower value): 1.02 | normalized growth (locus YGL253W, strain hxk2, stronger effect = lower value): 0.972 | normalized growth (locus YGR078C, strain PAC10, stronger effect = lower value): 1.02 | normalized growth (locus YGR135W, strain pre9, stronger effect = lower value): 0.776 (active) | normalized growth (locus YGR229C, strain SMI1, stronger effect = lower value): 1.03 | normalized growth (locus YGR252W, strain gcn5, stronger effect = lower value): 0.987 | normalized growth (locus YHR013C, strain ard1, stronger effect = lower value): 0.965 | normalized growth (locus YHR027C, strain rpn1, stronger effect = lower value): 1 | normalized growth (locus YHR030C, strain SLT2, stronger effect = lower value): 1.01 | normalized growth (locus YHR079C, strain IRE1 (second series), stronger effect = lower value): 0.345 (active) | normalized growth (locus YHR079C, strain IRE1, stronger effect = lower value): 1.02 | normalized growth (locus YHR094C, strain hxt1, stronger effect = lower value): 0.955 | normalized growth (locus YHR129C, strain ARP1, stronger effect = lower value): 1.01 | normalized growth (locus YHR142W, strain chs7, stronger effect = lower value): 1.01 | normalized growth (locus YHR200W, strain rpn10, stronger effect = lower value): 0.911 (active) | normalized growth (locus YIL066C, strain RNR3, stronger effect = lower value): 1.03 | normalized growth (locus YIL073C, strain SPO22, stronger effect = lower value): 1.03 | normalized growth (locus YIL125W, strain kgd1, stronger effect = lower value): 0.999 | normalized growth (locus YIR030C, strain dcg1, stronger effect = lower value): 0.648 (active) | normalized growth (locus YJL092W, strain hpr5, stronger effect = lower value): 1 | normalized growth (locus YJL095W, strain BCK1 (second series), stronger effect = lower value): 0.996 | normalized growth (locus YJL095W, strain BCK1, stronger effect = lower value): 0.99 and 0.989 | normalized growth (locus YJL115W, strain asf1, stronger effect = lower value): 0.998 | normalized growth (locus YJL129C, strain trk1, stronger effect = lower value): 1 | normalized growth (locus YJL134W, strain LCB3, stronger effect = lower value): 1.01 | normalized growth (locus YJL154C, strain vps35, stronger effect = lower value): 0.999 | normalized growth (locus YJL164C, strain tpk1, stronger effect = lower value): 0.967 | normalized growth (locus YJL166W, strain qcr8, stronger effect = lower value): 1.03 | normalized growth (locus YJL168C, strain set2, stronger effect = lower value): 0.927 (active) | normalized growth (locus YJL187C, strain SWE1 (second series), stronger effect = lower value): 1.03 | normalized growth (locus YJL187C, strain SWE1, stronger effect = lower value): 0.996 | normalized growth (locus YJR043C, strain POL32, stronger effect = lower value): 1 | normalized growth (locus YJR066W, strain TOR1, stronger effect = lower value): 0.965
